Values without a mark were called inactive. The rule behind the calls is not given here.
target: Pantothenate synthetase (Mycobacterium tuberculosis (strain ATCC 25618 / H37Rv)) (UniProt P9WIL5); experiment: Coupled enzyme confirmation of inhibitors against recombinant Mtb PanC (AID 375); details: coupled enzyme assay; at 10 µM, active compounds read high;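 note: 0% = full reaction with vehicle and 100% = no enzyme background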
Sequence (P9WIL5 whole entry, looked up): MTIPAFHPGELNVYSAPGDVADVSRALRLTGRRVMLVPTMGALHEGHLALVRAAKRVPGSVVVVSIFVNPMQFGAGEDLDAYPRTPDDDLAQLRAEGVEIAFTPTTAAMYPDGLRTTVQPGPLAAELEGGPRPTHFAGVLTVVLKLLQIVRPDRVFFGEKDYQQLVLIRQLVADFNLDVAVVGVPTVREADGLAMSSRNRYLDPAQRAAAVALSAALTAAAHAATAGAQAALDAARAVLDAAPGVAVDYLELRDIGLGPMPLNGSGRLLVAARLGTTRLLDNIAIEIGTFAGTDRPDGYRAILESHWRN

| Structure (SMILES) | inhibition [%] |
| --- | --- |
| N#CC1=C(N)S[C@H](C(=O)C23CC4CC(CC(C4)C2)C3)[C@H]1c1ccncc1 | 0 |
| CC1=Nn2c(nnc2-c2cc(-c3ccccc3)n[nH]2)SC1 | 0 |
| COc1cccc(-c2csc3nc[nH]c(=O)c23)c1 | 3 |
| CCOC(=O)c1c(C)[nH]c(C(=O)COC(=O)C2CC2C)c1C (configuration not stated) | 0 |
| COc1ccc2c(c1)Sc1ccccc1N2CCN(C)C | 3 |
| CCOc1ccc(NC(=O)CN(C)CC(=O)NC2CCCc3ccccc32)cc1OCC (configuration not stated) | 7 |
| c1cncc(-c2nc3c4ccccc4nc(N4CCC(N5CCCCC5)CC4)n3n2)c1 | 0 |
| CCc1ccc(NS(=O)(=O)c2cccs2)cc1 | 0 |
| COCCn1nnnc1C(c1ccccc1OC)N1CCc2ccccc2C1 (configuration not stated) | 0 |
| COc1ccc(C2C(=O)N(C3CCCCC3)CC(=O)N2Cc2ccco2)cc1 (configuration not stated) | 6 |
| Cc1noc(NS(=O)(=O)c2ccc(NC(=O)CCC3CCCC3)cc2)c1C | 0 |
| COCCn1nnnc1C(c1cc2cc(C)cc(C)c2[nH]c1=O)N1CCN(c2ccccc2F)CC1 (configuration not stated) | 2 |
| COCCn1c(SCC(=O)Nc2cccc(OC)c2)nnc1-c1ccc(Cl)cc1 | 3 |
| COc1ccc(OC)c(C(=O)c2nc3c(n2O)CCCCC3)c1 | 0 |
| CCOc1ccc2nc(Nc3nc4c(c(=O)[nH]3)CCC4)nc(C)c2c1 | 0 |
| Cc1nnc(SCC(=O)N2c3ccccc3CC2C)s1 (configuration not stated) | 0 |
| CCOC(=O)c1ccc(NC(=O)CSc2n[nH]c(-c3ccncc3)n2)cc1 | 5 |

Reference: PubChem BioAssay
